Bioassay records (PubChem)
In the library only some 11% were active in any assay of this set; here they are far more common.
NS1 function inh: blocks influenza NS1 protein function. AID 2326. Potency, µM (doses to about 46.1 µM), for the others: at the top dose activity, positive = more growth. 270,000 tested, 0.4% active; calls by dose curve; also: actives are rising curves; nearly all actives have a fitted effect of over 50% in size
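Recovery from NS1-induced slow growth read by OD600 in budding yeast switched to galactose assay medium (pH 6.0, -URA) at 1:100 dilution. Compound 23 nl per well; the matching strain lacking NS1 serves as control.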
Pf growth 96h: inhibits malaria parasite growth, 96 h | Potency, µM (highest dose often 28.7 µM), without a hit: at the highest dose activity change, negative = inhibition, actives largely listed as inhibitors | 320,000 tested, 6.9% active | AID 504834 | P. falciparum luciferase reporter growth, 96 h; also: % is scaled to controls: 0 for no effect and ±100 for the full control effect
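Plates of compound plus infected erythrocytes (2% hematocrit, 0.05% parasitemia final) incubate 96 hours, 37 C, 5% CO2. Detection reagent added; reduced luminescence from the parasites' luciferase reporter flags inhibition.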
Sm TGR inh: blocks Schistosoma mansoni thioredoxin glutathione reductase; Q962Y6; purified TGR, DTNB reduction, TNB absorbance 405 nm; Potency, µM (series often up to 114 µM), for inactives: at the top dose activity change, negative = inhibition, actives largely listed as inhibitors; 360,000 tested, 3% active; AID 485364; also: % is scaled to controls: 0 for no effect and ±100 for the full control effect; nearly all actives have a fitted effect of over 60% in size
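First, TGR (20 nM dispensed) and NADPH were mixed with compound. Second, a 15 min room-temperature incubation followed. Third, further NADPH and then DTNB were added to start the reaction. Finally, TNB absorbance was monitored kinetically.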
AMA1 RON2 block: disrupts binding of P. falciparum AMA1 to RON2. AID 720542. 360,000 tested, 0.2% active. Potency, µM (top dose mostly 58.2 µM), for the others: at the top dose activity change, negative = inhibition, usual class: inhibitors. AlphaScreen AMA1-biotinylated RON2 peptide binding;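 also: 0% = vehicle wells and -100% = peptide control; nearly all actives have a fitted effect of over 45% in size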
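AMA1 (3D7) with his tag at 25 nM final met compounds first, then biotinylated RON2 peptide at 25 nM; detection used donor plus acceptor beads, 10 µg/mL apiece, read by AlphaScreen after 30 min at room temperature.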
Pf growth 48h: inhibits P. falciparum growth in the first generation, 48 h | P. falciparum luciferase growth in erythrocytes, 48 h | Potency, µM (top dose mostly 28.7 µM), without a hit: at the highest dose activity change, negative = inhibition, hits mostly inhibitors | 310,000 tested, 5.9% active; also: % is scaled to controls: 0 for no effect and ±100 for the full control effect
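Parasite viability was followed by luminescence of a genomically integrated firefly luciferase. Cultures held 0.1% parasitemia at 2% hematocrit (final), incubated under 5% CO2 at 37 C.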
An asterisk follows results filed as active; i = inactive; ? = inconclusive; nt = no result given; [ ] = dose if it differs, or a comment. Unless noted, calls follow the shape of the dose curve; as a rule, active = well fitted curve in the direction sought with a large enough effect; inconclusive = small, poorly fitted or top-dose-only effect, or another doubt; inactive = no such curve, though single readings can be large; an effect the other way counts as inactive or inconclusive. Potency is read from the fitted curve at half-maximal effect.

SMILES	NS1 function inh	Pf growth 96h	Sm TGR inh	AMA1 RON2 block	Pf growth 48h
COc1ccccc1C(=O)N/C(=C/c1ccc(Br)cc1)C(=O)N1CCCC1	nt	59%	1%	-7%	?
COc1ccc(N2CCN(C(=O)C(=O)c3cn(CC(=O)N4CCCCCC4)c4ccccc34)CC2)cc1	0%	10µM*	-26%	-22%	?
O=C(N/N=C/c1cc(Cl)c(O)c(Cl)c1)c1cc2c(ccc3ccccc32)o1	-12%	?	2%	-17%	12µM*
O=C(CSCc1ccc(Cl)cc1)N/N=C/c1ccco1	nt	-27%	?	-19%	12%
CC1CCCCN1CCNC(=O)C1CCN(S(=O)(=O)c2cccc3cccnc23)CC1 (stereo not given)	2%	4.7µM*	-23%	0%	?
CCCCOc1ccc(CNC(=O)CN2CCSc3ccccc32)cc1	nt	nt	-2%	nt	nt
O=C(Cn1c(=O)oc2ccccc21)N1CCN(c2ccccc2)CC1	1%	13µM*	-2%	-11%	13%
CNc1ncnc(NC)c1[N+](=O)[O-]	nt	nt	nt	0%	nt
CN(C)/C=C1/C=C(C=O)OC1=O	-3%	-6%	0%	18%	0%
CCCCCCCCCc1conc1C(=O)/C=C/c1oc2c(c1C)CCC(C)C2 (stereo not given)	nt	nt	nt	29%	nt
Clc1ccc2c(N/N=C/c3cccnc3)ccnc2c1	nt	0.83µM*	0%	4%	0.66µM*
COc1cc(CNc2ccc3[nH]c(=O)[nH]c3c2)cc(Br)c1OCC(=O)NC(C)(C)C	6%	?	13µM*	-25%	nt
COc1cc(NC(C)CCc2ccccc2)cc(OC)c1OC (stereo not given)	?	3.7µM*	0%	-19%	-22%
COc1ccc(NC(=O)CCCN2C(=O)CCn3nc(-c4cn(C)c5ccccc45)cc32)cc1	nt	nt	1%	nt	nt
Cc1ccc(-n2c(O)c(/C=N/c3ncn[nH]3)c3ccccc3c2=O)cc1	nt	?	-15%	26%	-13%
O=C(NCP(=O)(Oc1ccccc1)Oc1ccccc1)OCc1ccccc1	nt	nt	nt	24%	nt
CC1Sc2ccc(S(=O)(=O)N3CCC(C(=O)Nc4cccc(Cl)c4)CC3)cc2NC1=O (stereo not given)	?	-6%	-14%	-11%	?
CN(C)/C=C1/C=C(c2ccccc2)OC1=O	-5%	1%	32µM*	-5%	nt
COc1ccc(-n2cc(C(=O)NCCc3ccc(C)cc3)c3ccccc3c2=O)cc1	nt	nt	-1%	nt	nt
Cc1ccc(NC(=O)COC(=O)/C=C/c2ccco2)cc1S(=O)(=O)N(C)C	6%	11%	25µM*	-15%	1%
CN1CCN(c2ccc(NC(=O)c3ccc(-c4cccc([N+](=O)[O-])c4)o3)cc2)CC1	6%	0%	3%	?	1.5µM*
CCCC(=O)N(Cc1cccnc1)c1nc2c(OC)ccc(Cl)c2s1	1%	12µM*	0%	2%	?
COc1cc(CNC(C)(C)C)ccc1OCC(=O)NC(C)(C)C	1%	-6%	0%	5%	?
O=C(NC1CCCN(Cc2ccc(Cl)cc2)C1)c1ccccc1C(F)(F)F (stereo not given)	10%	4.7µM*	0%	0%	?
COC(=O)C1=C(c2ccc(F)cc2OCc2ccccc2)C[C@@H]2CC[C@H]1N2C(=O)NC(C)C	nt	?	-27%	6%	9.3µM*
SMILES	NS1 function inh	Pf growth 96h	Sm TGR inh	AMA1 RON2 block	Pf growth 48h
CCCc1cc(C(=O)Nc2c(C)nn(Cc3ccc(Cl)c(Cl)c3)c2C)no1	nt	nt	6%	nt	nt
CCOC(=O)C1CCCN(C(=O)CN2CCN(Cc3ccc(Cl)cc3)C2=O)C1 (stereo not given)	-14%	1.7µM*	4%	15%	-5%
CCOC(=O)[C@H]1[C@H]2COc3ccccc3[C@@H]2N2C(=O)[C@@H](C)NC(=O)[C@@]12C	nt	nt	nt	-7%	nt
CN(C)CCNc1ncnc2c1sc1nc(N3CCCC3)c3c(c12)CC(C)(C)OC3	1%	-17%	9%	-17%	0%
COC(=O)c1[nH]c2cccc(Cl)c2c1NC(=O)CN(C)C1CCCCC1	-88%	8.3µM*	-5%	-4%	?
O=S(=O)(N1CCCCC1)n1c(Cc2ccccc2)nc2ccccc21	-40%	nt	16%	16%	12µM*
COc1ccc(OC)c2nc3c(cc12)CCC3	-3%	-18%	-16%	-11%	-9%[0.00184 µM]
Fc1ccc(N/N=C/c2cccnc2)c(F)c1	nt	-18%	8%	2%	13%
Cc1cccc([C@@H]2[C@@H]3C(=O)N(Cc4ccccc4)C(=O)[C@@H]3[C@]3(Cc4ccccc4)C(=O)N(c4ccc(C(F)(F)F)cc4)C(=O)N23)c1	nt	8.3µM*	9%	-10%	8.3µM*
CCOC(=O)C1CCCN(C(=O)/C=C/c2ccc(Cl)cc2)C1 (stereo not given)	-9%	-12%	-3%	-10%	5%
CN(C[C@H](Cc1ccccc1)N(C[C@H](Cc1ccccc1)N(CC1(c2ccccc2)CC1)N=O)N=O)N=O	8%	10µM*	?	-7%	?
Cc1ccc(C(=O)CSc2ccc(-c3cccnc3)nn2)cc1	nt	?	0%	0%	-15%
Cc1ccc2sc(N(Cc3cccnc3)C(=O)CCOc3ccccc3)nc2c1C	nt	nt	35µM*	nt	nt
CCN(CC)CCNc1ncnc2c1sc1nc(N3CCOCC3)c3c(c12)CCCC3	3%	?	13%	2%	9.3µM*
O=P1(Oc2ccccc2)CC=C[C@H](COCc2ccccc2)O1 (stereo not given in full)	-3%	?	4%	0%	-4%
CN1Cc2c(N3CCOCC3)nc3sc(C#N)c(N)c3c2CC1(C)C	-5%	?	-6%	-7%	?
CN(CCO)c1cc(N2CCCCC2)c2nonc2c1[N+](=O)[O-]	nt	?	18µM*	1.8µM*	-4%
CC(=O)[C@@H]1[C@@H](C(=O)c2ccc(F)cc2)[C@]2(C(=O)Nc3ccccc32)[C@H]2C=Cc3cc(F)ccc3N12	14%	?	50µM*	-16%	?
COC(=O)C1=C(C)N(CCc2ccc(OC)c(OC)c2)C(=O)/C1=C\N(C)C	-5%	nt	7.9µM*	0%	?
COc1ccc(/C=C2/SC(=O)N(CCNC(=O)C3CC(=O)N(Cc4ccccc4)C3)C2=O)cc1 (stereo not given)	nt	nt	nt	-3%	nt
CCOc1ccc(CCN2CN(C3CCCCC3)CNC2=S)cc1OCC	1%	-29%	-2%	-12%	?
CC(Oc1ccc(Cl)cc1)C(=O)Nc1ccc(S(=O)(=O)Nc2nccs2)cc1 (stereo not given)	16%	19%	8%	2%	4%
O=[N+]([O-])c1cccc(-c2n[nH]c(=S)n2-c2ccc(Br)cc2)c1	14%	0%	0.79µM*	39%	0%
Cc1nn(Cc2ccc(Cl)c(Cl)c2)c(C)c1NC(=O)c1noc2c1CCCCC2	-42%	6.6µM*	-4%	5%	34%
Cc1cccc(N2CCN(C(=O)Cn3c(C)c4cnn(-c5ccccc5)c(=O)c4c3C)CC2)c1C	nt	nt	6%	nt	nt
